Experimental findings from PubChem BioAssay (NCATS) are described below.

Assay [1] has as its target Lysosomal acid glucosylceramidase (Homo sapiens) (UniProt P04062). Nature of the assay: Glucocerebrosidase-p2 (AID 348; in the data active = potency below about 10 µM; also: potency is read from the fitted curve at half-maximal effect). Conditions: purified GBA, blue fluorogenic substrate, 40 min. The method, boiled down:
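Compounds titrated from 0.6 nM upwards against 0.2 nM enzyme in pH 5.9 citric acid/KH2PO4, taurocholate, tween-20; blue fluorogenic substrate 80 uM, 40 min room temperature, stopped and read Ex 365/Em 440 for AC50.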

The nature of assay [2]: AP1 Signaling Pathway (AID 357).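 Also: ME-180 reporter cells stimulated with EGF at its EC50 level; % is scaled to controls: 0 for no effect and ±100 for the full control effect.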 Conditions: ME-180 AP-1-bla reporter, EGF-induced, beta-lactamase ratio, 5 h; at 7.69 µM (top of the series) unless noted. The method, boiled down:
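Modulation of EGF-driven AP-1 transcription was assessed with a beta-lactamase reporter in ME-180 cells. Compound and EC50 EGF were co-incubated 5 hours at 37 °C before 2.5-hour CCF4 loading at room temperature and dual-emission reading.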

In assay [3] the target is Cytochrome P450 1A2 (Homo sapiens) (UniProt P05177). Nature of the assay: p450-cyp1a2 (AID 410; calls by dose curve; also: potency is read from the fitted curve at half-maximal effect;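 as to activity change, negative = inhibition: -100% = full effect of reference inhibitor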). Conditions: recombinant CYP1A2, luciferin-ME demethylation, luminescence; series mostly up to 57 µM. The method, boiled down:
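Luminescent readout of luciferin formed from Luciferin-ME by human CYP1A2; data normalized against complete inhibition by 57 uM furafylline. Enzyme 20nM, substrate 100uM at Km, 100mM KPO4 buffer, 60 min reaction at room temperature.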

A short description of assay [4]: NFAT Signaling Pathway (AID 444).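 Also: carbachol stimulus at about its EC50 of 1 µM final; % is scaled to controls: 0 for no effect and ±100 for the full control effect.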 Conditions: Jurkat NFAT-bla M1, carbachol, beta-lactamase ratio, 5 h; at 7.69 µM (top of the series) unless noted. Summed up:
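Jurkat cells with NFAT-driven β-lactamase reporter and co-expressed M1 receptor, stimulated with carbachol (final 1 uM, ~EC50), compound titration, 5 h at 37 °C. CCF4 loaded 1 h at RT; 460/530 nm ratio gave %activity and AC50.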

A short description of assay [5]: Stat Signaling Pathway (AID 446).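 Also: ME-180 cervical cancer cells given 40 pM IL-6 alongside compound; SIE-controlled beta-lactamase reporter measured as 460/530 nm FRET emission ratio; % is scaled to controls: 0 for no effect and ±100 for the full control effect.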 Conditions: ME-180 SIE beta-lactamase reporter, IL-6 stimulated, 5 h; at 7.69 µM (top of the series) unless noted. Summed up:
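ME-180 SIE-bla cells; overnight plating; cpd + IL-6 40 pM, 5 h, 37 C; LiveBLAzer 2.5 h RT; 460/530 nm emission ratio. Normalized to 300 pM IL-6 and 125 nM JAK inhibitor controls.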

Assay [6] addresses Glucocorticoid receptor (Homo sapiens) (UniProt P04150). The assay can be described thus: GR-GFP Redistribution (AID 450;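 active = compounds whose dose series gives a full or clear partial fitted curve of increased nuclear translocation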; also: potency is read from the fitted curve at half-maximal effect). The following applies: U2OS GR-GFP nuclear translocation, laser cytometry, 2 h.
Assay [7] shares this target. The assay can be described thus: GR-EFC Redistribution (AID 451; calls by dose curve; also: potency is read from the fitted curve at half-maximal effect). Conditions: CHO-K1 GR-EFC translocation, beta-gal luminescence, 2 h. Summed up:
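CHO-K1 cells expressing nuclear EA and GR-ED fragments of b-gal; compounds titrated up to 46 uM final, 2 h at 37 C. GR nuclear translocation read as complemented b-gal luminescence after 1 h RT detection.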

Assay [8] concerns the target Mitogen-activated protein kinase 10 (Mus musculus) (UniProt Q61831). Nature of the assay: JNK3 AlphaScreen Assay (AID 530).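 Also: kinase came from lysate of stimulated human HepG2 cells; signal reports phosphorylation of biotinylated GST-cJun 1-79 at Ser73 with 10 µM ATP; % is scaled to controls: 0 for no effect and ±100 for the full control effect.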 The following applies: JNK3 lysate, c-Jun phosphorylation; series mostly up to 57.1 µM. Summed up: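 Pre-activated (IL-1β/TNFα) JNK3 in HepG2 lysates phosphorylates biotin-GST-cJun(1-79), 10 uM ATP; anti-phospho-cJun(Ser73) AlphaScreen read at room temperature, pH 7.6 Tris buffer. Compounds pre-incubated 15 min as titrations.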
For orientation: Bead proximity is the source of the signal in Alpha formats.

For assay [9], the target named is 3',5'-cyclic-AMP phosphodiesterase 4B (Homo sapiens) (UniProt Q07343). The assay can be described thus: qHTS Assay for Inhibitors of PDE-IV (AID 607; active = well fitted activation curve with a large enough effect in the main read-out, with a control signal flat, not every such curve was filed as active; also: % of control where 0% means no effect). Conditions: HEK293 ACTOne CNG channel cells, membrane potential fluorescence; series mostly up to 22.9 µM. Summed up:
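ACTOne HEK293 cells carry a modified cAMP-gated CNG channel and express endogenous PDE4; plated 1000 cells/well, compounds up to 22.9 uM final. Membrane-potential dye fluorescence (ex 535/em 590) was read; parental cells received 10 uM forskolin + 100 uM RO 20-1724.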
(In general: In qHTS, concentration-response curves come from the screen itself.)

The target of assay [10] is Cytochrome P450 3A4 (Homo sapiens) (UniProt P08684). Nature of the assay: qHTS Assay for Activators of Cytochrome P450 3A4 (AID 885; active = well fitted curve in the direction sought with a large enough effect; an effect the other way counts as inactive or inconclusive; also: nearly all actives have a fitted effect of over 65% in size). Conditions: recombinant CYP3A4, Luciferin-PPXE luminescence, 60 min; series mostly up to 57.1 µM. Summed up: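 20nM CYP3A4 + 25uM Luciferin-PPXE (=KM), 200mM KPO4; cpd 10 min RT; NADPH regen, 60 min RT; stop w/ detection buffer, 20 min; luminescence. Normalized to 57 uM ketoconazole.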
Cytochrome P450 3A4 (Homo sapiens), sequence (P08684 whole entry, looked up): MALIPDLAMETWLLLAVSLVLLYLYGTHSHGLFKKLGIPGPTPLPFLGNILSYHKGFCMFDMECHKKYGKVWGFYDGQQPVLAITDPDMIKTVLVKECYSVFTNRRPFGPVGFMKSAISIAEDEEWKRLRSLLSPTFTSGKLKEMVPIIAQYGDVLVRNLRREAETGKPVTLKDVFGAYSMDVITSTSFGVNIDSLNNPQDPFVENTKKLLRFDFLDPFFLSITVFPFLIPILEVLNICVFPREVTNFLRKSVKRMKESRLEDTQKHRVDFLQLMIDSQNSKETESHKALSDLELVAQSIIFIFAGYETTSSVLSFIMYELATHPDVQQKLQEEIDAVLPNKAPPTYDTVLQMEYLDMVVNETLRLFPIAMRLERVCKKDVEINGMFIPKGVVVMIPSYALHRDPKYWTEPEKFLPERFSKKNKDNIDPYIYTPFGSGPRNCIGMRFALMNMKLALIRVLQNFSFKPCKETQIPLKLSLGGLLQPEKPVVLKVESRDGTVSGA

A short description of assay [11]: Confirmation and Secondary Assay for Modulators of Hemoglobin Beta Chain Splicing at IVS2 654 locus (AID 910; active = well fitted curve in the direction sought with a large enough effect; an effect the other way counts as inactive or inconclusive;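 also: HeLa cells stably carrying EGFP split by mutant beta-globin IVS2-654 intron; % of control where 0% means no effect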). Conditions: HeLa EGFP-654 splicing reporter, GFP fluorescence, 48 h; series mostly up to 38.3 µM. Summed up:
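HeLa cells stably expressing EGFP interrupted by β-globin IVS2-654 intron, seeded overnight in Opti-MEM/2% FCS, then treated 2 days at 37 °C. Restored splicing read as total peak GFP intensity per well by laser scanning cytometry (488 nm excitation, 500–520 nm emission); 500 nM antisense PNA as control.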

Assay [12] is described as follows: qHTS Assay for Lipid Storage Modulators (AID 1519; calls by dose curve). Conditions: Drosophila S3 cells, BODIPY lipid droplet/cell ratio, laser cytometry, cells loaded with oleic acid; for activity change, negative = inhibition: at 57.5 µM (top of the series). The method, boiled down: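 Cells seeded at 5,000 per well were treated with compounds over a concentration series and loaded with oleic acid (400 uM, as added). Lipid droplet fluorescence (488 nm excitation, 500-530 nm channel) was read by laser-scanning cytometry and normalized to 20 uM Triacsin C.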

The target of assay [13] is Cytochrome P450 3A4 (Homo sapiens) (UniProt P08684). Nature of the assay: qHTS Assay for Inhibitors and Substrates of Cytochrome P450 3A4 (AID 884; active = well fitted curve in the direction sought with a large enough effect; an effect the other way counts as inactive or inconclusive; also: potency is read from the fitted curve at half-maximal effect; nearly all actives have a fitted effect of over 50% in size). The following applies: recombinant CYP3A4, Luciferin-PPXE luminescence; series mostly up to 57.1 µM. Summed up: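 20 nM human CYP3A4 with 25 uM Luciferin-PPXE (at KM) in 200 mM KPO4, preincubated 10 min with compound; NADPH regeneration started a 60 min RT reaction. Luciferin detected by luminescence, normalized to 57 uM ketoconazole as full inhibition.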

Assay [14] concerns the target Cytochrome P450 2C19 (Homo sapiens) (UniProt P33261). Nature of the assay: qHTS Assay for Inhibitors and Substrates of Cytochrome P450 2C19 (AID 899; active = well fitted curve in the direction sought with a large enough effect; an effect the other way counts as inactive or inconclusive; also: potency is read from the fitted curve at half-maximal effect; nearly all actives have a fitted effect of over 60% in size). Conditions: recombinant CYP2C19, luciferin-H EGE luminescence; series mostly up to 57.1 µM. Summed up:
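5 nM human CYP2C19 with 10uM Luciferin-H EGE (at KM) in 50mM KPO4, compound preincubated 10 min at 37C, then NADPH regeneration for 60 min at 37C. Luciferin read by luminescence after detection reagent; normalized to 57uM ketoconazole as full inhibition.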

The nature of assay [15]: Confirmation and Secondary Assay for Modulators of Hemoglobin Beta Chain Splicing at IVS2 705 locus (AID 930; active = well fitted curve in the direction sought with a large enough effect; an effect the other way counts as inactive or inconclusive;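 also: HeLa cells stably expressing the EGFP-705 splicing reporter; GFP fluorescence per well restored by corrected splicing of the IVS2-705 intron in EGFP; % of control where 0% means no effect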). Conditions: HeLa EGFP-705 splicing reporter, GFP fluorescence, 48 h; series mostly up to 38.3 µM. Summed up: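 HeLa IVS2-705 EGFP reporter cells, 500/well, compound 2 d at 37C; correct splicing yields fluorescent EGFP. Control: 500 nM antisense PNA. Read-out: total peak GFP intensity.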

For assay [16], the target named is Cytochrome P450 2D6 (Homo sapiens) (UniProt P10635). Nature of the assay: qHTS Assay for Inhibitors and Substrates of Cytochrome P450 2D6 (AID 891; active = well fitted curve in the direction sought with a large enough effect; an effect the other way counts as inactive or inconclusive; also: potency is read from the fitted curve at half-maximal effect; nearly all actives have a fitted effect of over 60% in size). The following applies: recombinant CYP2D6, luciferin-ME EGE luminescence; series mostly up to 57.1 µM. The method, boiled down:
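Human CYP2D6 (5 nM) with 30 uM Luciferin-ME EGE (at Km) in 100 mM KPO4, compound preincubated 10 min, then NADPH regeneration system for 60 min at room temperature. Luciferin read by luminescence; normalized to 1.43 uM quinidine.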

Assay [17] in a line: qHTS Assay for Identification of Small Molecule Agonists for Hypoxia Response Element Signaling Pathway (AID 914; active = well fitted activation curve with a large enough effect in the signal ratio, with a control signal flat, not every such curve was filed as active; the % refers to the signal ratio; also: % of control where 0% means no effect). The following applies: ME-180 (cervical carcinoma) HRE-bla reporter, beta-lactamase ratio, CoCl2, 17 h; activation: stronger effect = higher value. The method, boiled down: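 HRE-bla ME-180 assay for agonist-like enhancement of an EC50 CoCl2 stimulus: 17 h at 37 degrees Celsius, CCF4 for 2.5 h, ratiometric 460/530 nm signal converted to %Activity and fitted to AC50.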

For assay [18], the target named is Ubiquitin carboxyl-terminal hydrolase 1 (Homo sapiens) (UniProt O94782). The assay can be described thus: Inhibitors of USP1/UAF1: Pilot qHTS (AID 504865; active = well fitted curve in the direction sought with a large enough effect; an effect the other way counts as inactive or inconclusive;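 also: rhodamine fluorescence freed from ubiquitin-rhodamine substrate followed over time; top concentration of the series differs between compounds; % is scaled to controls: 0 for no effect and ±100 for the full control effect; nearly all actives have a fitted effect of over 35% in size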). The following applies: purified USP1/UAF1, Ub-rhodamine cleavage fluorescence; series mostly up to 54.9 µM. The method, boiled down:
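Kinetic fluorescence assay: 1nM USP1/UAF1, 15 min compound preincubation, then 150nM Ub-Rho; 480/540 nm.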

The mark [19] stands for this setting: measured here: cell count channel max response.
The mark [20] stands for this setting: measured here: lipid channel max response.

Inconclusive results are not listed. Activity calls are given as the source filed them. Unless noted, calls follow the shape of the dose curve; as a rule, active = well fitted curve in either direction with a large enough effect (not every such curve was filed as active); inconclusive = small, poorly fitted or top-dose-only effect, or another doubt; inactive = flat fitted curve, though single readings scatter.

Lysosomal acid glucosylceramidase (Homo sapiens), sequence (P04062 whole entry, looked up): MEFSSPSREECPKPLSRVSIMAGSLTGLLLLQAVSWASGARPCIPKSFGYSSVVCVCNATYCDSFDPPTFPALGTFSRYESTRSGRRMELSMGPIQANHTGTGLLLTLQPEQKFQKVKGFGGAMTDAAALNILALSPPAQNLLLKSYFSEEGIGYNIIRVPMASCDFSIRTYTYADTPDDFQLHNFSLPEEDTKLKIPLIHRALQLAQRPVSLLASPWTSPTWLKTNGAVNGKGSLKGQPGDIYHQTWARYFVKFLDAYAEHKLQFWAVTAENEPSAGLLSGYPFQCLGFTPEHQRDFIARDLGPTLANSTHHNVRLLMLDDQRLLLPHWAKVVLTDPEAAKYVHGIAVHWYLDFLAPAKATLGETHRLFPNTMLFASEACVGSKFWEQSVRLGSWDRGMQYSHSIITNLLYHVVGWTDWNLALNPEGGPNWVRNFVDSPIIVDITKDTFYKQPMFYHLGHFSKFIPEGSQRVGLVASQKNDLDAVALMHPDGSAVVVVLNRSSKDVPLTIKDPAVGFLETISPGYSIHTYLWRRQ
3',5'-cyclic-AMP phosphodiesterase 4B (Homo sapiens), sequence (Q07343 whole entry, looked up): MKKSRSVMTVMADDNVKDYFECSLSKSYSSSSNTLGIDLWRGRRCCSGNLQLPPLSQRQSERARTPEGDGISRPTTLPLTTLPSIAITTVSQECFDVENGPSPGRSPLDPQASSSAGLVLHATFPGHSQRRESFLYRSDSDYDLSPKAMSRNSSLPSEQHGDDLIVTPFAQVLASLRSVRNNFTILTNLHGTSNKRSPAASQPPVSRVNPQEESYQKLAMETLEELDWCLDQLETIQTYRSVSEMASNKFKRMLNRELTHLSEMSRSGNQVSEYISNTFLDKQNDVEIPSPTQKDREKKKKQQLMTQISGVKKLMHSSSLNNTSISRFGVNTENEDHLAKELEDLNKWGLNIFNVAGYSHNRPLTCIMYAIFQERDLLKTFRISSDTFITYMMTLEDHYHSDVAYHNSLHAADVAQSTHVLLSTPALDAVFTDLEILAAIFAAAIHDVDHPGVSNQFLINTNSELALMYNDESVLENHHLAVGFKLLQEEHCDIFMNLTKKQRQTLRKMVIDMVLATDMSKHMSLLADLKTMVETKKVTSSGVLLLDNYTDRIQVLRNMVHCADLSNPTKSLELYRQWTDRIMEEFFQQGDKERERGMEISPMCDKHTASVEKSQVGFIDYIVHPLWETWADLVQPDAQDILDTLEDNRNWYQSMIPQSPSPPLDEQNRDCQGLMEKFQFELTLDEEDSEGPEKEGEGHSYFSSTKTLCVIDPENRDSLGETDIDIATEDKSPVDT
Cytochrome P450 1A2 (Homo sapiens), sequence (P05177 whole entry, looked up): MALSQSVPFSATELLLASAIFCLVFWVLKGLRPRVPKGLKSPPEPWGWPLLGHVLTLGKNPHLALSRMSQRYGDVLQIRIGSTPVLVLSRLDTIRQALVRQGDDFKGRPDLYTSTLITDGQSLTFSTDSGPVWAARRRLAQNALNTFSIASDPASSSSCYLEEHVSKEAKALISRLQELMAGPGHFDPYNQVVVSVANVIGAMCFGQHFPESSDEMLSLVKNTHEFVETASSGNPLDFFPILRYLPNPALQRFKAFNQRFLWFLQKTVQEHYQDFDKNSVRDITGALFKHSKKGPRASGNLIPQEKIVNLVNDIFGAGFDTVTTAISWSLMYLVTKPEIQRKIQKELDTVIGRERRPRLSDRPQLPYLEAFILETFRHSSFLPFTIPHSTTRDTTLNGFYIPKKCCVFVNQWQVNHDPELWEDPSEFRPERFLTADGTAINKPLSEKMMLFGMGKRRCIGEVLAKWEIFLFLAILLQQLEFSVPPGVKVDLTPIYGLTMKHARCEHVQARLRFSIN
Glucocorticoid receptor (Homo sapiens), sequence (P04150 whole entry, looked up): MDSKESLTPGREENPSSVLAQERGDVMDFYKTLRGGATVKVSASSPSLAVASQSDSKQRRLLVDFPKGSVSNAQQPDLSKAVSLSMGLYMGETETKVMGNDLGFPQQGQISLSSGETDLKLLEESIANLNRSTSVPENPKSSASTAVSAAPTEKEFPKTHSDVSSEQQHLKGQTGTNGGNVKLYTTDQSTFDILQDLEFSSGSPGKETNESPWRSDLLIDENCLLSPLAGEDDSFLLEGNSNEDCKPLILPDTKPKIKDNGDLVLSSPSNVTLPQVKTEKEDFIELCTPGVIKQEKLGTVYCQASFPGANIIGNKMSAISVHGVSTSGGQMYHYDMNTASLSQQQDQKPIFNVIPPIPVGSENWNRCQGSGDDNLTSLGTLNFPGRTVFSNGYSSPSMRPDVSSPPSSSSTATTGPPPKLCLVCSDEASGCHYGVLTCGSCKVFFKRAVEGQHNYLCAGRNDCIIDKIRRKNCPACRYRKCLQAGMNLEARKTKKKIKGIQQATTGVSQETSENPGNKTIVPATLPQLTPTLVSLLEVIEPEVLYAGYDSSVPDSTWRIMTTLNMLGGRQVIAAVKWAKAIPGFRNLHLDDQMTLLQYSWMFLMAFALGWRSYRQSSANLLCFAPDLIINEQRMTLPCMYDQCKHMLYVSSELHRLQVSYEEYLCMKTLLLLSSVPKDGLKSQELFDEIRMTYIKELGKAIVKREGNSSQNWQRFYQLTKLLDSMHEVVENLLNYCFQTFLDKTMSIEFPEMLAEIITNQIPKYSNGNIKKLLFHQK
Cytochrome P450 2C19 (Homo sapiens), sequence (P33261 whole entry, looked up): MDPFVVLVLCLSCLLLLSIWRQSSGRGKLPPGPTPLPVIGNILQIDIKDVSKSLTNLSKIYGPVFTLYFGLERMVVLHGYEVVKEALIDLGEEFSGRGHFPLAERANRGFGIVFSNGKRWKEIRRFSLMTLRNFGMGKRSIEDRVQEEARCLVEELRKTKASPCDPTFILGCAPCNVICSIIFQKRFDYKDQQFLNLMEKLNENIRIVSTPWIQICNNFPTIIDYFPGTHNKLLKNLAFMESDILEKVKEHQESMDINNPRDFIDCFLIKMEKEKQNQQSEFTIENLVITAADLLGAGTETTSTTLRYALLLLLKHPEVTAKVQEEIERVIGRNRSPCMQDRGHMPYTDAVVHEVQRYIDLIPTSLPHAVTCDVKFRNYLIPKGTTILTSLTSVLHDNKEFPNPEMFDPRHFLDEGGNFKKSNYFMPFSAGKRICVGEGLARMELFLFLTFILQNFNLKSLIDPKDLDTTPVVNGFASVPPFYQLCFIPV
Cytochrome P450 2D6 (Homo sapiens), sequence (P10635 whole entry, looked up): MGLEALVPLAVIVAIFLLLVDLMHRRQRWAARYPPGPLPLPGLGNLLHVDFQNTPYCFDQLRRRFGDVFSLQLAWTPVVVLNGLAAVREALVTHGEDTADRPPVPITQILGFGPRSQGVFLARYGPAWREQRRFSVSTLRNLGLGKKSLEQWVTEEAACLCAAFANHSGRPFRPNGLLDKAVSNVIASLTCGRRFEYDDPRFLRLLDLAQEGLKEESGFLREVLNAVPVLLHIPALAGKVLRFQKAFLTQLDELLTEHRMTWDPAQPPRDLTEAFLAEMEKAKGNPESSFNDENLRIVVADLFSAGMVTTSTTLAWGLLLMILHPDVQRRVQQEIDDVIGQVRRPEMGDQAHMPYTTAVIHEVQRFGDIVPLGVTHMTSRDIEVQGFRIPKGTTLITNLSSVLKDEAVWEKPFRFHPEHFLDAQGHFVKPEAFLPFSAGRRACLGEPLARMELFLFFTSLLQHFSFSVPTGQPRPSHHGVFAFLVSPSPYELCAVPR
Ubiquitin carboxyl-terminal hydrolase 1 (Homo sapiens), sequence (O94782 whole entry, looked up): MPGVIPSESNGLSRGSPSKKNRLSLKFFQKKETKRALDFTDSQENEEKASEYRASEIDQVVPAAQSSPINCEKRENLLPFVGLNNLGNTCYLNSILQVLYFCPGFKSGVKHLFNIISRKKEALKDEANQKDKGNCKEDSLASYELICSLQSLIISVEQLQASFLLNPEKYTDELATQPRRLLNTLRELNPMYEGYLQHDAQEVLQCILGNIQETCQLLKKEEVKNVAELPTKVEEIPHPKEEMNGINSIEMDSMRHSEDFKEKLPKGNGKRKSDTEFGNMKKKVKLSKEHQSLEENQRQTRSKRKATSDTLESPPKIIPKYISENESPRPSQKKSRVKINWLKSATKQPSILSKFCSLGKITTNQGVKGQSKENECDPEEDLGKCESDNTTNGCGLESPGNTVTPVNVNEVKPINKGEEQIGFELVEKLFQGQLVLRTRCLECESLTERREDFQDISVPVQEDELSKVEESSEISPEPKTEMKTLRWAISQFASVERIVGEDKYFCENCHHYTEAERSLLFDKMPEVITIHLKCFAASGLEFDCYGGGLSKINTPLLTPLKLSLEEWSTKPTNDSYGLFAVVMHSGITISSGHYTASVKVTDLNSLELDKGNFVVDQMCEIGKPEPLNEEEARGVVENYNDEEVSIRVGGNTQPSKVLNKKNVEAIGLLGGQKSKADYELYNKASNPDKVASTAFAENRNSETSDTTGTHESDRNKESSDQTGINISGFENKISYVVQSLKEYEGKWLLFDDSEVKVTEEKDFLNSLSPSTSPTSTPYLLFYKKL

On to `COc1ccccc1-c1nc(NCc2cnc(C)cn2)c2ccccc2n1`, for which the Potency in [1] was > 11.4 µM (inactive); in [3] it was 5.01 µM (active); in assay [6] it was > 46 µM (inactive); in assay [7], > 46 µM (inactive). In addition, the results for the activity change, negative = inhibition in assay [2], in [4] and in assay [12] were 4.95% (inactive), 2.11% (inactive) and 7.28% (inactive), respectively. Moreover, the activity, negative = inhibition in [5] is -5.06% (inactive). For the same compound, the Potency entry in assay [8], in assay [9], in assay [10] and in assay [11] was “inactive” in each case. In addition, the max response in assay [12] (setting [19]) turned out to be 6.96%; in assay [12] (setting [20]), 14.2%.

For `Cc1nc2cnc(N(C)C)nc2n(Cc2cccs2)c1=O`, the Potency was > 11.4 µM (inactive) in [1], 1.26 µM (active) in assay [3], > 9.22 µM (inactive) in assay [6] and > 46 µM (inactive) in assay [7]. In addition, the activity change, negative = inhibition in assay [2] was -12% (inactive); in assay [4], -7.11% (inactive); in [12] it was 3.99% (inactive). For the same compound, in assay [5], the activity, negative = inhibition is -2.49% (inactive). Besides, the Potency result in assay [8] and in assay [10] was “inactive” each time. The max response in assay [12] (setting [19]) came out at 10.1%; in assay [12] (setting [20]), 16.8%.

`COc1ccc2[nH]cc(CCNc3ncnc4ccc(-c5ccc(C(=O)N(C)C)cc5)cc34)c2c1`: the Potency is > 11.4 µM (inactive) in assay [1]; 12.6 µM (active) in assay [3]; > 46 µM (inactive) in [6]; > 46 µM (inactive) in [7]; 2.51 µM (active) in [13]; 7.94 µM (active) in assay [14]. Besides, the figures for the activity change, negative = inhibition in [2], in assay [4] and in [12] were -28% (inactive), 5.5% (inactive) and 0.717% (inactive), respectively. Besides, the activity, negative = inhibition in assay [5] is -28.2% (inactive). Moreover, the Potency result in assay [8], in assay [9], in [10] and in assay [11] was “inactive” each time. In addition, the compound was classed as inactive in assay [15]. Moreover, the max response in assay [12] (setting [19]) and in [12] (setting [20]) was -23.3% throughout.

In the case of `COc1ccccc1CN1CCC2(CC1)CCN(S(=O)(=O)c1ccccc1)CC2`, the Potency was > 11.4 µM (inactive) in assay [1], > 46 µM (inactive) in assay [7] and 0.158 µM (active) in assay [16]. For the same compound, the activity change, negative = inhibition in assay [2] is -0.16% (inactive); in [12] it was 0.93% (inactive). Moreover, the Potency result in assay [3], in assay [8] and in assay [9] was “inactive” each time. Besides, the activity, negative = inhibition in assay [5] is 5.45% (inactive). The max response in assay [12] (setting [19]) came out at 19%; in [12] (setting [20]) it was 23.6%.

With `COc1ccc2[nH]cc(CCNc3nc(-c4ccoc4)nc4ccccc34)c2c1`, the Potency is 8.61 µM (active) in assay [1]; 0.398 µM (active) in assay [3]; > 46 µM (inactive) in assay [6]; > 46 µM (inactive) in assay [7]; 3.16 µM (active) in assay [13]; 1.58 µM (active) in assay [14]. The figures for the activity change, negative = inhibition in [2] and in assay [12] were -4.09% (inactive) and 9.94% (inactive), respectively. The activity, negative = inhibition in assay [5] is -9.95% (inactive). For the same compound, the Potency entry in assay [8], in [10] and in [11] was “inactive” in each case. Moreover, in [17], the activation was -13.1% (inactive). The result in assay [15] was inactive. The max response in assay [12] (setting [19]) came out at 6.9%; in assay [12] (setting [20]) it was 18.2%.

As to `COc1ccccc1-c1cncnc1N1CCN(C)CC1`, the Potency in assay [1] was > 11.4 µM (inactive); in [6], > 46 µM (inactive); in assay [7], > 46 µM (inactive); in assay [13] it was 2.51 µM (active). For the same compound, the activity change, negative = inhibition in assay [2] is 3.96% (inactive); in [4], -14.4% (inactive); in assay [12] it was 3.21% (inactive). In addition, in assay [5], the activity, negative = inhibition was 4.86% (inactive). The Potency entry in [8], in [9], in assay [10] and in [18] was “inactive” in each case. In addition, the max response in assay [12] (setting [19]) amounted to 28%; in [12] (setting [20]), 29.7%.
